For this experiment, the target named is Splicing factor 3B subunit 1 (UniProt O75533). The experiment is described as follows: cross-link between two proteins; cross-linking mass spectrometry.

The results in this text go back to article doi:10.1101/2025.08.08.669391.

Chain of UniProt O75533 (O75533 whole entry): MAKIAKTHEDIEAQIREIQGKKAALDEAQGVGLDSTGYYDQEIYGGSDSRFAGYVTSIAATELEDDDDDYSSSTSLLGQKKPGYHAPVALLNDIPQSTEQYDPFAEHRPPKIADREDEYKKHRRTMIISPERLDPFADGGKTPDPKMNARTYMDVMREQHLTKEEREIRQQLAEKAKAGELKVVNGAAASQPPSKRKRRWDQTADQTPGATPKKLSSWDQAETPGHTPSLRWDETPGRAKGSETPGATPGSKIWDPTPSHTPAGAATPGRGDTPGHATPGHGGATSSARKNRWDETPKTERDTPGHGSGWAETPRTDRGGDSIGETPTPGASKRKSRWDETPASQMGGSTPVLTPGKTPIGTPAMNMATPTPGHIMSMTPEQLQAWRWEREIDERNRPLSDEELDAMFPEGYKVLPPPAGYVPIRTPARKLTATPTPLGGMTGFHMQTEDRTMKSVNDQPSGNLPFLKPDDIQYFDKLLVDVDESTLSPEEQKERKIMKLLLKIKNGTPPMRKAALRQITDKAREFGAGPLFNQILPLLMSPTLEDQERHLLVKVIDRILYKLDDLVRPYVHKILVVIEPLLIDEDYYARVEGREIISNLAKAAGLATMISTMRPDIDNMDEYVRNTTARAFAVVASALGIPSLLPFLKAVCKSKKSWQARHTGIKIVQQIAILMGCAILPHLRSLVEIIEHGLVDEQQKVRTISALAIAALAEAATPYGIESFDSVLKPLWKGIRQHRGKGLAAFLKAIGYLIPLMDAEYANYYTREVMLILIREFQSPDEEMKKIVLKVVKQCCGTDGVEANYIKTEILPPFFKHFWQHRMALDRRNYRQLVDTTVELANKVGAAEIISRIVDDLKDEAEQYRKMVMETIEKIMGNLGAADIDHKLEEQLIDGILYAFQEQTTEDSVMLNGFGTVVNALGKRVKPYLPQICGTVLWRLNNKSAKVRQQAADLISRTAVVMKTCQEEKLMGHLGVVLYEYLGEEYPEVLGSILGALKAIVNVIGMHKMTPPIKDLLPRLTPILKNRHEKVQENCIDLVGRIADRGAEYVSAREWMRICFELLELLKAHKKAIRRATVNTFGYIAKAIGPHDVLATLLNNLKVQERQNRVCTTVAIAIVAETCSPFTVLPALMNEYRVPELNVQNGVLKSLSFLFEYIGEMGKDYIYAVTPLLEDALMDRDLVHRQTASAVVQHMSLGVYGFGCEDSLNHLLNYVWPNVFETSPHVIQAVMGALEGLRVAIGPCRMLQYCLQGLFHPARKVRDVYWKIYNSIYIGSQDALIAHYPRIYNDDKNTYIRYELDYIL

On to “17S U2 SnRNP complex component HTATSF1, O43719”, for which the “listed as a hit” value was “yes”.
